Data as given in PubChem BioAssay AID588453 (National Center for Advancing Translational Sciences (NCATS), 2011).
“And” between values parts separate entries of the source, which are not always exact repeats. Equal entries are not always repeated. Hit rate of the full screen: of about 390,000 compounds, about 4,000 (1%) were called active. A call without a number means that no potency is given here. Inconclusive results (about 4%) are left out. This excerpt belongs to a sample that is enriched for actives. A number with no mark means an inactive call. Calls come from the whole dose curve; as a rule, active = well fitted inhibition curve with a large enough effect; inconclusive = small, poorly fitted or top-dose-only effect; inactive = no such curve, though single readings can be large or run the other way.

The compounds below were run against Thioredoxin reductase 1, cytoplasmic (Rattus norvegicus) (UniProt O89049) (assay: qHTS Assay for Inhibitors of Mammalian Selenoprotein Thioredoxin Reductase 1 (TrxR1): qHTS). Conditions: recombinant rTrxR1, NADPH fluorescence consumption, selenite substrate; series mostly up to 114 µM.
Source text: The selenoprotein thioredoxin reductase (TrxR; EC 1.8.1.9) is a FAD containing homodimeric pyridine nucleotide-disulfide oxidoreductase with many cellular roles. Together with NADPH and its prime substrate thioredoxin (Trx), the enzyme forms the core of the Trx system. The mammalian Trx system exerts a wide spectrum of functions including redox regulation, antioxidant defense, regulation of transcription factors as well as support of cell growth and replication. Many of these functions involve the reduction of Trx, which may subsequently reduce a number of different substrates including ribonucleotide reductase, peroxiredoxins or NFkB. Mammalian TrxR itself also has a broad substrate specificity, reducing both protein and non-protein substrates, including low molecular weight compounds such as dehydroascorbate, lipoic acid, ubiquinone, and juglone. In addition, several drugs in clinical use for anticancer treatment are indeed known to target TrxR1.
This BioAssay is a validation of an NADPH fluorescence-based, dual-purpose qHTS rTrxR1 assay designed to find potential inhibitors and substrates of rTrxR1. For this particular BioAssay, actives are potential inhibitors. See related BioAssay for substrate data deposition.
NIH Molecular Libraries Probe Production Network [MLPCN]
NIH Chemical Genomics Center [NCGC]
Assay Provider: Elias Arner, Karolinska Institute
Assay protocol: 2 uL of reagents (buffer in column 4 as negative control and 90 nM rTrxR1 in columns 1-3 and 5-48) were dispensed into Greiner black solid-bottom 1,536-well assay plates, followed by 1 uL of NADPH (400 uM final concentration) to each well. The plates were centrifuged at 1000 rpm for 15 seconds and subsequently incubated for 5 min at room temperature (~22 deg C) to allow for rTrxR1 reduction. Compounds (23 nL) were then transferred via Kalypsys pin tool equipped with 1536-pin array (10 nL slotted pins, V&P Scientific, San Diego, CA). In addition, a duplicate 2-fold serial dilution of the control compounds auranofin, a known gold-based TrxR1 inhibitor, and juglone (5-hydroxy-1,4-naphthoquinone), a natural TrxR1 substrate, were pin-transferred to columns 2 and 3, respectively. After incubation for 15 min at room temperature (~22 deg C), 1 uL of selenite (400 uM final concentration) were dispensed to each well. The plate was immediately transferred to a ViewLux high-throughput CCD imager (PerkinElmer), wherein kinetic measurements of NADPH fluorescence (Ex 340 nm, Em 450 nm) were acquired (8 minute kinetic read, see Table 1). Read 1 was utilized to assess the capacity of a compound to serve as an rTrxR1 substrate, i.e. a decrease in NADPH fluorescence compared to the no-compound background is an indication of a substrate behavior for that particular compound. For inhibitory activity of a compound, delta values, computed as the difference in fluorescence intensity between the first and last reads of an 8-minute time kinetic window, were used. All reagents were diluted in an assay buffer consisting of 50 mM Tris-HCl, pH 7.5, 2 mM EDTA, and 0.01% Tween-20.
Throughout the screen, reagent bottle and all liquid lines were made light-tight to minimize reagent degradation. All screening operations were performed on a fully integrated robotic system (Kalypsys, San Diego, CA) containing one RX-130 and two RX-90 anthropomorphic robotic arms (Staubli, Duncan, SC). Library plates were screened starting from the lowest and proceeding to the highest concentration, and a 'double-pinning' step of the highest concentration was required to access higher concentrations of compounds. Vehicle-only plates, with DMSO being pin-transferred to the columns 5-48, were inserted uniformly at the beginning and the end of each library in order to monitor and record any shifts in the background, which can be affected by reagent dispensers or loss in enzyme activity over time. […]
Note: nearly all actives have a fitted effect of over 65% in size.
Potency is the fitted concentration of half-maximal effect.

Thioredoxin reductase 1, cytoplasmic (Rattus norvegicus), sequence (O89049 whole entry, looked up): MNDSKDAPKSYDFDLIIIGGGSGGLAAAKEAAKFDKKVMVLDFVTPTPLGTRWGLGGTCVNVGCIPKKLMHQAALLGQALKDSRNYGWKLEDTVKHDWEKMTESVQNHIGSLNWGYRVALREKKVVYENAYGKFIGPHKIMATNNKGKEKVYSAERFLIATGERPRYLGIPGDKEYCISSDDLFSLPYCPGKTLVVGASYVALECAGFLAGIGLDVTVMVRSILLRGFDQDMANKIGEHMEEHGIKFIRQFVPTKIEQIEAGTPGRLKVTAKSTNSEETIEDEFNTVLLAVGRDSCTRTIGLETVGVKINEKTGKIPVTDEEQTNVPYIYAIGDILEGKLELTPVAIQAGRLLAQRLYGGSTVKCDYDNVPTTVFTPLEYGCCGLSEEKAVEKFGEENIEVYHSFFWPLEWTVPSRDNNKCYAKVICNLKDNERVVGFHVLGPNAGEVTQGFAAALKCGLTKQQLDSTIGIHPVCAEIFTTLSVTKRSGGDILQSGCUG

Structure (SMILES)	Potency	activity change, negative = inhibition
c1ccc(CCNC2CCCCCC2)cc1	inactive	–
O=C(COC(=O)Cc1ccccc1)Nc1ccc(F)cc1	inactive	–
CC(=O)c1ccc(OC(NC(=O)Cc2ccccc2)C(Cl)(Cl)Cl)cc1 (centres undefined)	10 µM (active)	–
O=C(Cn1c(=O)n(CC2CS2)c2ccccc21)N1CCCCC1 (centres undefined)	inactive	–
COc1ccc2[nH]c3c(c2c1)CCN[C@H]3C	inactive	–
O=c1c2ccccc2nc(/C=C/c2ccco2)n1-c1ccccc1O	15.8 µM (active)	–
C=CCN1CCC23c4c5ccc(O)c4O[C@H]2C(=O)CC[C@@]3(O)C1C5 (some centres undefined)	inactive	–
O=c1c2ccccc2nc(/C=C/c2ccc(F)cc2)n1-c1ccccc1O	inactive	–
N#Cc1c(Cl)c(Cl)c(Cl)c(C#N)c1Cl	0.282 µM (active)	–
CCNc1nc2[nH]c(=O)c3c(c2s1)OC(N)=C(C#N)C3c1cccs1 (centres undefined)	inactive	–
CN(C)CC1Oc2ccccc2OC1(O)c1ccccc1 (centres undefined)	0.398 µM (active)	–
CC(C)c1c(CN(C)C(C)Cc2ccccc2)n(C)n(-c2ccccc2)c1=O (centres undefined)	inactive	–
CCC(=NCc1ccco1)c1c(O)n(Cc2ccccc2)c(=O)[nH]c1=O	14.1 µM (active)	–
CC[C@H]1CC2CN3CCc4c([nH]c5ccccc45)C(C(=O)OC)(C2)C13 (some centres undefined)	inactive	–
Cc1ccc2c(c1)=C/C(=C\c1c(O)[nH]c(=O)[nH]c1=O)C(=O)N=2	10 µM (active)	–
C=CCN(CC=C)C(=O)Nc1ccc(OCC)cc1	inactive	–
Cc1ccnc(-n2c(C)cc(/C=C3\C(=O)NC(=S)N(C)C3=O)c2C)c1	35.5 µM (active)	–
O=P1(Oc2ccccc2)CC(O)C(O)C(COCc2ccccc2)O1 (centres undefined)	inactive	–
CCOc1ccc(CN(CCCl)CCCl)cc1C(=O)OC	15.8 µM (active)	–
COc1ccc(S(=O)(=O)NCc2ccc(C(=O)N3CCC4(CC3)OCCO4)cc2)cc1	inactive	–
O=C(O)C1CSC(c2cccnc2)N1 (centres undefined)	inactive	–
COC(=O)C1=C(c2cc3ccccc3s2)C[C@@H]2CC[C@H]1N2C(=O)NCCO	inactive	–
CC(=O)Nc1ccc(C(=O)C(Cc2ccccc2)N(C)C)cc1 (centres undefined)	inactive	–
Cc1ncsc1CCCl	inactive	–
CCCCN1C2CCC1CC(OC(c1ccc(F)cc1)c1ccc(F)cc1)C2 (centres undefined)	inactive	–
CO[C@H]1[C@@H](O)[C@@H](C)O[C@H](O[C@H]2[C@H](Oc3cccc4c(O)c5c(=O)oc6ccc(C)c7c(=O)oc(c34)c5c67)O[C@H](C)[C@H](O)[C@@H]2O)[C@@H]1O	inactive	–
Cc1ccccc1NC(=O)COC(=O)c1cc(C)n(C2CC2)c1C	inactive	–

Structure (SMILES)	Potency	activity change, negative = inhibition
COc1cc(Cl)ccc1Nc1ncc(C(=O)N2CCN(c3ccccc3OC)CC2)c2ccccc12	inactive	–
CN(C)CCCN=Cc1c(O)n(Cc2ccco2)c(=O)[nH]c1=O	inactive	–
Cc1cccc(Cn2cccc(C(=O)Nc3ccc4c(c3)OCCO4)c2=O)c1	inactive	–
O=C(CN1CCCC1=O)NCCc1ccccc1	inactive	–
O=C(O)/C=C/c1ccc2c(c1)OCO2	inactive	–
CC1CCC(N(C)C2CCN(C)CC2)CC1 (centres undefined)	inactive	–
O=[N+]([O-])c1ccc(Cl)c(Cl)c1	inactive	–
CCN1C(=O)C(=Cc2c(C)n(CC(=O)NCC3CCCO3)c3ccccc23)C(=O)N(CC)C1=S (centres undefined)	11.2 µM (active)	–
CC(=O)NBr	inactive	–
COC(=O)C1=C(c2ccc(C(C)=O)cc2)C[C@@H]2CC[C@H]1N2C(=O)NCCNC(C)=O	inactive	–
C[N+]1(C)CCOC(O)(c2ccc(-c3ccc(C4(O)C[N+](C)(C)CCO4)cc3)cc2)C1 (centres undefined)	inactive	–
OCC#CC[N+]1(CC#Cc2ccccc2)CCCC1	inactive	–
COCCNC(=O)CN1C2CCC1CC(O)(c1cccnc1)C2 (centres undefined)	inactive	–
CCOc1ccc(C2SCC(=O)Nc3c2c(C)nn3C2CCOC(C)(C)C2)cc1 (centres undefined)	inactive	–
COC(=O)C1=C(c2ccc(F)cc2OCc2ccccc2)C[C@@H]2CC[C@H]1N2C(=O)NCc1ccc(Cl)cc1	inactive	–
COC1=C[C@@H]2[C@@H]3Cc4ccc(OC)c(O)c4[C@]2(CCN3C)CC1=O	inactive	–
Cc1ccc(Cn2c(C)c3cnn(CC(=O)N4CCC5(CC4)OCCO5)c(=O)c3c2C)cc1	inactive	–
O=C(O)C1C2CCC(O2)C1C(=O)O (centres undefined)	inactive	–
CCOC(=O)c1ncn2c1[C@@H]1CCCN1C(=O)c1cc(OC)ccc1-2	inactive	–
COc1ccc(NC(=O)c2cn(CCC#N)nc2-c2ccc([N+](=O)[O-])cc2)cc1	inactive	–
CCCCn1c(O)c(C(CC)=NCc2ccco2)c(=O)[nH]c1=O	inactive	–
COc1ccc(OC)c(NC(=O)Cn2c(=O)oc3ccccc32)c1	inactive	–
CCCCCCN=C(CC)c1c(O)n(CCCC)c(=O)[nH]c1=O	inactive	–
CC[C@H]1CN2CCc3cc(OC)c(OC)cc3[C@@H]2C[C@@H]1C[C@H]1NCCc2cc(OC)c(OC)cc21	inactive	–
CC(C)(C)c1ccc(CN2C(=O)CN=C(c3ccccc3)c3ccccc32)cc1	inactive	–
O=C1NC(=O)N(c2ccccc2)C(=O)/C1=C/c1ccc([N+](=O)[O-])s1	22.4 µM (active)	–
COc1ccccc1N=Nc1c(O)[nH]c(=S)[nH]c1=O	inactive	–

Structure (SMILES)	Potency	activity change, negative = inhibition
CCN(CC)CCOC(=O)c1cc2cc(COC)ccc2o1	inactive	–
COCc1cc(OC(=O)N(C)C)nc(-c2ccc(C)c(Cl)c2)n1	inactive	–
COc1cc([C@@H]2c3cc4c(cc3[C@H](OC(C)=O)[C@H]3COC(=O)[C@H]23)OCO4)cc(OC)c1OC	inactive	–
C[C@@H]1C[C@@H]2O[C@H]2/C=C\C=C\C(=O)Cc2c(Cl)c(O)cc(O)c2C(=O)O1	12.6 µM (active)	–
Cn1cc(/C=C/c2nc3ccccc3c(=O)n2-c2ccccc2)c2ccccc21	inactive	–
O=C1CC(=O)N(Cc2ccccc2)C(=O)N1CCCCCCN1C(=O)CC(=O)N(Cc2ccccc2)C1=O	2.82 µM (active)	–
Cc1cc(C=C2C(=O)NC(=O)NC2=O)c(C)n1-c1ccncc1	inactive	–
O=c1[nH]c(O)c(C=Nc2cc(F)cc(F)c2)c(=O)[nH]1	inactive	–
ClCCN(CCCl)c1ccc(C=Nc2ccc(/C=C/c3ccnc4ccccc34)cc2)cc1	inactive	–
COc1ccc(-n2c(-c3ccccc3)nc3ccccc3c2=O)cc1	inactive	–
Cc1ccc(-n2c(C)cc(/C=C3\C(=O)NC(=O)N(C)C3=O)c2C)cc1C	inactive	–
CCOc1ccc(-c2cc(C)n3nc(C(=O)Nc4ccc(C)c(C)c4)cc3n2)cc1	inactive	–
C=CCN1C(=O)NC(=O)/C(=C/c2ccc(OCC(=O)Nc3ccc(C)cc3)cc2)C1=O	20 µM (active)	–
O=C1N=c2ccccc2=C/C1=C\c1c(O)[nH]c(=S)[nH]c1=O	17.8 µM (active)	–
CCC(=O)c1ccc(OCC(=O)N2CCN(CC(=O)Nc3ccc(C)cc3)CC2)cc1	inactive	–
c1cncc(CNCCc2c[nH]c3ccccc23)c1	inactive	–
COc1ccc(-c2nc(CS(=O)CC(=O)N3CCC4(CC3)OCCO4)c(C)o2)cc1 (centres undefined)	7.08 µM (active)	–
CCC(C)n1c(O)c(/C=N/Nc2nc3c(c(=O)n(C)c(=O)n3C)n2C)c(=O)[nH]c1=S (centres undefined)	–	12% [at 11.4 µM]
CC1=CC(=Cc2sc3ccccc3[n+]2C)C=C(C)O1	inactive	–
O=C1NC(=O)C(Cc2ccccc2)C(=O)N1	–	-9.71% [at 2.29 µM]
CCOP(=O)(OCC)C(NC(=O)c1ccc(OC)cc1)C(Cl)(Cl)Cl (centres undefined)	inactive	–
CC(=O)Cc1ccc(OC(C)C)cc1	inactive	–
COc1ccc(NC(=O)N2CCC3(CC2)OCCO3)c(OC)c1	inactive	–
CCC1(C)CC(=O)NC1=O (centres undefined)	inactive	–
CC(=O)c1c(O)c(C)c(O)c(Cc2c(O)c3c(c(C(=O)/C=C/c4ccccc4)c2O)OC(C)(C)C=C3)c1O	28.2 µM (active) and 11.2 µM (active)	–
